Hit rate of the full screen: of about 5,500 compounds, about 2,000 (36%) were called active. Another 18% or so got no clear call; they are omitted. Rule as the data show it: active = normalized growth mostly below about 0.91 (no sharp cut-off); inconclusive = no clear call, values can overlap the other calls; inactive = mostly above about 0.92. The list shows a part of the results.
Assay: chemical genetic growth profiling, strain panel (AID 1159580);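 also: tested at 20 µM; growth read once vehicle control cultures reached saturation at 30 °C; 1 = growth at the plate median or of vehicle wells; lower values mean less growth of the strain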
Conditions: growth OD

Measured: normalized growth

COC1=CC23CCCN2CCc2cc4c(cc2C3C1O)OCO4 (centres undefined)
inactive: S. cerevisiae deletion strains, locus YJL187C, strain SWE1, stronger effect = lower value 1.02 | S. cerevisiae deletion strains, locus YJR043C, strain POL32, stronger effect = lower value 0.999 | S. cerevisiae deletion strains, locus YJR066W, strain TOR1, stronger effect = lower value 0.92 | S. cerevisiae deletion strains, locus YJR075W, strain HOC1, stronger effect = lower value 1.01 | S. cerevisiae deletion strains, locus YKL009W, strain mrt4, stronger effect = lower value 1.01 | S. cerevisiae deletion strains, locus YKL068W, stronger effect = lower value 1 | S. cerevisiae deletion strains, locus YKL085W, strain MDH1 (second series), stronger effect = lower value 1.01 | S. cerevisiae deletion strains, locus YKL085W, strain MDH1, stronger effect = lower value 1.01 | S. cerevisiae deletion strains, locus YKL160W, strain elf1, stronger effect = lower value 1.02 | S. cerevisiae deletion strains, locus YKL190W, strain CNB1, stronger effect = lower value 1 | S. cerevisiae deletion strains, locus YKR001C, strain vps1, stronger effect = lower value 1.01 | S. cerevisiae deletion strains, locus YKR026C, strain gcn3, stronger effect = lower value 1.02 | S. cerevisiae deletion strains, locus YKR091W, strain srl3, stronger effect = lower value 1.02 | S. cerevisiae deletion strains, locus YLL001W, strain dnm1, stronger effect = lower value 1.02 | S. cerevisiae deletion strains, locus YLL026W, stronger effect = lower value 1.02 | S. cerevisiae deletion strains, locus YLL041C, strain sdh2, stronger effect = lower value 1.02 | S. cerevisiae deletion strains, locus YLR027C, strain aat2, stronger effect = lower value 1.01 | S. cerevisiae deletion strains, locus YLR039C, strain RIC1, stronger effect = lower value 1.04 | S. cerevisiae deletion strains, locus YLR058C, strain SHM2, stronger effect = lower value 1 | S. cerevisiae deletion strains, locus YLR102C, strain apc9, stronger effect = lower value 1 | S. cerevisiae deletion strains, locus YLR113W, strain HOG1, stronger effect = lower value 0.959 | S. cerevisiae deletion strains, locus YLR221C, strain rsa3, stronger effect = lower value 1.03 | S. cerevisiae deletion strains, locus YLR258W, strain gsy2, stronger effect = lower value 1.02 | S. cerevisiae deletion strains, locus YLR262C, strain YPT6 (second series), stronger effect = lower value 1.04 | S. cerevisiae deletion strains, locus YLR262C, strain YPT6, stronger effect = lower value 1.04 | S. cerevisiae deletion strains, locus YLR268W, strain sec22, stronger effect = lower value 1.02 | S. cerevisiae deletion strains, locus YLR320W, strain mms22, stronger effect = lower value 1.05 | S. cerevisiae deletion strains, locus YLR330W, strain CHS5, stronger effect = lower value 1 | S. cerevisiae deletion strains, locus YLR342W, strain FKS1 (second series), stronger effect = lower value 0.997 | S. cerevisiae deletion strains, locus YLR342W, strain FKS1, stronger effect = lower value 1.02 | S. cerevisiae deletion strains, locus YLR357W, strain rsc2, stronger effect = lower value 1.06 | S. cerevisiae deletion strains, locus YLR370C, strain arc18, stronger effect = lower value 1.03 | S. cerevisiae deletion strains, locus YLR371W, strain rom2, stronger effect = lower value 1.01 | S. cerevisiae deletion strains, locus YLR384C, strain iki3, stronger effect = lower value 1.02 | S. cerevisiae deletion strains, locus YLR418C, strain cdc73, stronger effect = lower value 0.992 | S. cerevisiae deletion strains, locus YML016C, strain PPZ1, stronger effect = lower value 1 | S. cerevisiae deletion strains, locus YML032C, strain rad52, stronger effect = lower value 0.98 | S. cerevisiae deletion strains, locus YML120C, strain ndi1, stronger effect = lower value 1.02 | S. cerevisiae deletion strains, locus YML124C, strain tub3, stronger effect = lower value 1 | S. cerevisiae deletion strains, locus YMR058W, strain fet3, stronger effect = lower value 1.03 | S. cerevisiae deletion strains, locus YMR078C, strain ctf18, stronger effect = lower value 1.01 | S. cerevisiae deletion strains, locus YMR125W, strain sto1, stronger effect = lower value 1.04 | S. cerevisiae deletion strains, locus YMR129W, stronger effect = lower value 1.02 | S. cerevisiae deletion strains, locus YMR205C, strain PFK2, stronger effect = lower value 1.05 | S. cerevisiae deletion strains, locus YMR223W, strain ubp8, stronger effect = lower value 1.01 | S. cerevisiae deletion strains, locus YMR231W, strain pep5, stronger effect = lower value 1.02 | S. cerevisiae deletion strains, locus YMR307W, strain GAS1, stronger effect = lower value 0.984 | S. cerevisiae deletion strains, locus YNL067W, strain RPL9B, stronger effect = lower value 0.99 | S. cerevisiae deletion strains, locus YNL071W, strain lat1, stronger effect = lower value 1.02 | S. cerevisiae deletion strains, locus YNL183C, strain NPR1, stronger effect = lower value 0.926 | S. cerevisiae deletion strains, locus YNL209W, strain ssb2, stronger effect = lower value 1.02 | S. cerevisiae deletion strains, locus YNL233W, strain BNI4, stronger effect = lower value 0.989 | S. cerevisiae deletion strains, locus YNL248C, strain rpa49, stronger effect = lower value 1.04 | S. cerevisiae deletion strains, locus YNL250W, strain rad50, stronger effect = lower value 1.01 | S. cerevisiae deletion strains, locus YNL271C, strain bni1, stronger effect = lower value 1.01 | S. cerevisiae deletion strains, locus YNL298W, strain CLA4, stronger effect = lower value 1.01 | S. cerevisiae deletion strains, locus YNL307C, strain MCK1, stronger effect = lower value 1.01 | S. cerevisiae deletion strains, locus YNL322C, strain KRE1 (second series), stronger effect = lower value 1.02 | S. cerevisiae deletion strains, locus YNR049C, strain mso1, stronger effect = lower value 1.05 | S. cerevisiae deletion strains, locus YNR052C, strain pop2, stronger effect = lower value 1 | S. cerevisiae deletion strains, locus YOL012C, strain htz1 0.879 | S. cerevisiae deletion strains, locus YOL147C, strain pex11, stronger effect = lower value 1.01 | S. cerevisiae deletion strains, locus YOR001W, strain rrp6, stronger effect = lower value 1.04 | S. cerevisiae deletion strains, locus YOR061W, strain CKA2, stronger effect = lower value 1.01 | S. cerevisiae deletion strains, locus YOR069W, strain VPS5, stronger effect = lower value 1.01 | S. cerevisiae deletion strains, locus YOR070C, strain gyp1, stronger effect = lower value 1.02 | S. cerevisiae deletion strains, locus YOR080W, strain dia2, stronger effect = lower value 1.03 | S. cerevisiae deletion strains, locus YOR083W, strain WHI5, stronger effect = lower value 1.03 | S. cerevisiae deletion strains, locus YOR106W, strain vam3, stronger effect = lower value 1.03 | S. cerevisiae deletion strains, locus YOR136W, strain idh2, stronger effect = lower value 1.01 | S. cerevisiae deletion strains, locus YOR144C, strain elg1, stronger effect = lower value 1.01 | S. cerevisiae deletion strains, locus YOR184W, strain ser1, stronger effect = lower value 0.999 | S. cerevisiae deletion strains, locus YOR231W, strain MKK1, stronger effect = lower value 0.972 | S. cerevisiae deletion strains, locus YOR265W, strain rbl2, stronger effect = lower value 1.05 | S. cerevisiae deletion strains, locus YOR270C, strain vph1, stronger effect = lower value 1.09 | S. cerevisiae deletion strains, locus YOR290C, strain snf2, stronger effect = lower value 1 | S. cerevisiae deletion strains, locus YOR316C, strain cot1, stronger effect = lower value 1.01 | S. cerevisiae deletion strains, locus YPL051W, strain arl3, stronger effect = lower value 1.02 | S. cerevisiae deletion strains, locus YPL055C, strain LGE1, stronger effect = lower value 0.999 | S. cerevisiae deletion strains, locus YPL078C, strain atp4, stronger effect = lower value 1.03 | S. cerevisiae deletion strains, locus YPL106C, strain sse1, stronger effect = lower value 1.03 | S. cerevisiae deletion strains, locus YPL240C, strain hsp82, stronger effect = lower value 1.02 | S. cerevisiae deletion strains, locus YPL256C, strain CLN2, stronger effect = lower value 0.949 | S. cerevisiae deletion strains, locus YPR119W, strain clb2, stronger effect = lower value 1 | S. cerevisiae deletion strains, locus YPR141C, strain kar3, stronger effect = lower value 1.01 | S. cerevisiae deletion strains, locus YPR163C, strain tif3, stronger effect = lower value 1.01 | S. cerevisiae deletion strains, locus YPR167C, strain met16, stronger effect = lower value 0.998 | S. cerevisiae deletion strains, strain wtn01, stronger effect = lower value 1.02 | S. cerevisiae strains, strain wild type, stronger effect = lower value 1
